Test results taken from PubChem BioAssay AID504336 (NMMLSC, 2011).
The source made the active and inactive calls.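 Rule for the calls: active = compounds whose GFP signal falls below 65% of the DMSO control level; inconclusive = fewer than 70 yeast cells counted in the well; inactive = the rest.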

Assay: TOR branch reporter RPL19A-GFP response – cell-based, S. cerevisiae, third cherry pick, flow cytometry, confirmation (AID 504336);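 note: median GFP fluorescence of all gated yeast cells by flow cytometry; ratio of well median fluorescence to plate mean of DMSO wells with DMSO = 100%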
Conditions: S. cerevisiae RPL19A-GFP strain, 3 h, at 10 µM, active compounds read low

GFP response relative to DMSO, inactive:
Cc1ccc(NC(=O)O/N=C2\CCCCC2c2ccc([N+](=O)[O-])cc2[N+](=O)[O-])cc1 (centres undefined) 102%
O=C1c2ccccc2C(=O)c2c1cccc2N(CCO)CCO 99.8%
Cc1cccc(Nc2cc(=O)[nH]c(=O)[nH]2)c1C 98.5%
C/C(=C\C(=O)c1ccc(Cl)cc1)Nc1ccc(Br)cc1 100%
CCC(=O)Nn1cnc2c(c1=O)C1(CCCCC1)Cc1ccccc1-2 103%
COc1cccc(NC(=O)CC(C)=O)c1 99.1%
CCCC(=O)Nn1cnc2c(c1=O)C1(CCCCC1)Cc1ccccc1-2 103%
CCCC(=O)Nn1cnc2c(c1=O)C1(CCCC1)Cc1ccccc1-2 102%
O=C(Nc1ccc(-c2nc3ccccc3o2)cc1)c1cccnc1 101%
Cc1ccc2nc(-c3ccc(NC(=O)c4cccnc4)cc3)oc2c1 97.2%
CNc1nc(C)c([N+](=O)[O-])c(Nc2ccc(OC)cc2)n1 102%
COc1ccc(N/C(C)=C/C(=O)c2ccccc2)cc1 102%
Oc1c(Cl)cc(Cl)c2cccnc12 81.6%
O=C(Nc1ccccc1Cl)ON=C1c2ccccc2-c2ccccc21 102%
Cn1cccc1C(=O)Nc1nc(-c2ccccn2)cs1 102%
COc1cccc2c(Cl)c(CCCl)c(C)nc12 99.3%
Cc1cc(C)c2ccc(C(=O)O)nc2c1O 98.5%
Cc1ccc(Nc2cc(=O)[nH]c(=O)[nH]2)cc1Cl 100%
COCCNc1nc(N)c([N+](=O)[O-])c(Nc2ccc(F)cc2)n1 100%
Cc1ccc(Nc2cc(=O)[nH]c(=O)[nH]2)cc1C 96.5%
CSc1nc(Nc2ccc(Cl)cc2)c(C#N)c(=O)[nH]1 98.3%
COc1ccccc1Nc1nc(NCCO)nc(N)c1[N+](=O)[O-] 102%
COc1cccc(OCc2cc(C(=O)N3CCN(C)C(c4ccccc4)C3)no2)c1 (centres undefined) 96.5%
Brc1ccc2ncnc(NCc3ccccc3)c2c1 102%
CC1=NNC(=O)/C1=C\c1cn(-c2ccccc2)nc1-c1ccc(F)cc1 89.7%
C=CCNc1nc(N)c([N+](=O)[O-])c(Nc2cccc(Cl)c2)n1 104%
CC(=O)Nn1cnc2c(c1=O)C1(CCCCC1)Cc1ccccc1-2 99.1%
Cc1ccc2c(Cl)cc(Cl)c(O)c2n1 82.6%
COc1ccccc1-c1cc(C(F)(F)F)nc(S(C)(=O)=O)n1 96.2%
CCN(CC)C(=O)Oc1ccnc2cc(Cl)ccc12 103%
COc1ccccc1-c1cc(C(F)(F)F)nc(S(=O)(=O)CCCC(=O)O)n1 102%
Cc1ccc(C)c(Nc2ncnc(N)c2[N+](=O)[O-])c1 99.3%
CCc1sc(C(=O)Nc2nc(-c3ccccn3)cs2)cc1C 101%
CSc1nc(S(C)(=O)=O)nc2[nH]c(=O)[nH]c12 100%
FC(F)Oc1cccc2cccnc12 95.4%
CC(=O)NCCOc1cccc2cccnc12 102%
COc1ccccc1Nc1nc(NCCC(C)C)nc(N)c1[N+](=O)[O-] 97.8%
Cc1cccc(Nc2cc(=O)[nH]c(=O)[nH]2)c1 100%
CCC(C)Nc1nc(N)c([N+](=O)[O-])c(Nc2ccccc2OC)n1 (centres undefined) 105%
